Source: PubChem BioAssay AID1159580 (chemical genetic matrix, 2015)
“And” between values parts separate entries of the source, which are not always exact repeats. Equal entries are not always repeated. About 2,000 (36%) of roughly 5,500 compounds were called active. Another 18% or so got no clear call; they are omitted. No stated cut-off is given here; in the data, active means normalized growth mostly below about 0.91 (no sharp cut-off); inconclusive means no clear call, values can overlap the other calls; inactive means mostly above about 0.92. This is one part of the list.

Test: chemical genetic growth profiling, strain panel (AID 1159580);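 further: tested at 20 µM; growth read once vehicle control cultures reached saturation at 30 °C; 1 = growth at the plate median or of vehicle wells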
Conditions: S. cerevisiae deletion strains, growth OD

Measured: normalized growth

Cc1cc(O)c(C)c(O)c1C(=O)O
inactive: locus YAL021C, strain ccr4, stronger effect = lower value 0.989 | locus YAL026C, strain drs2, stronger effect = lower value 0.979 | locus YAL030W, strain snc1, stronger effect = lower value 0.999 | locus YBL061C, strain skt5, stronger effect = lower value 0.989 | locus YBR009C, strain hhf1, stronger effect = lower value 0.97 | locus YBR021W, strain FUR4, stronger effect = lower value 0.986 | locus YBR023C, strain chs3, stronger effect = lower value 0.981 | locus YBR171W, strain sec66, stronger effect = lower value 0.99 | locus YBR229C, strain ROT2, stronger effect = lower value 0.993 | locus YBR231C, strain swc5, stronger effect = lower value 0.992 | locus YBR279W, strain paf1, stronger effect = lower value 0.984 | locus YCL011C, strain gbp2, stronger effect = lower value 0.991 | locus YCL016C, strain dcc1, stronger effect = lower value 0.99 | locus YCL029C, strain bik1, stronger effect = lower value 0.976 | locus YCL061C, strain MRC1, stronger effect = lower value 1.01 | locus YCL069W, strain vba3, stronger effect = lower value 0.995 | locus YCR088W, strain abp1, stronger effect = lower value 0.988 | locus YDL005C, strain med2, stronger effect = lower value 0.984 | locus YDL035C, strain GPR1, stronger effect = lower value 1.03 | locus YDL040C, strain nat1, stronger effect = lower value 0.99 | locus YDL074C, strain BRE1, stronger effect = lower value 1.06 | locus YDL101C, strain DUN1, stronger effect = lower value 0.986 | locus YDL134C, strain PPH21, stronger effect = lower value 0.978 | locus YDL185W, strain tfp1, stronger effect = lower value 0.964 | locus YDL192W, strain arf1, stronger effect = lower value 0.997 | locus YDR001C, strain nth1, stronger effect = lower value 0.981 | locus YDR069C, strain doa4, stronger effect = lower value 0.956 | locus YDR101C, strain arx1, stronger effect = lower value 1.04 | locus YDR137W, strain rgp1, stronger effect = lower value 0.899 | locus YDR159W, strain sac3, stronger effect = lower value 0.983 | locus YDR162C, strain NBP2, stronger effect = lower value 1.03 | locus YDR195W, strain ref2 0.977 | locus YDR297W, strain sur2, stronger effect = lower value 0.986 | locus YDR318W, strain mcm21, stronger effect = lower value 0.979 | locus YDR334W, strain swr1, stronger effect = lower value 0.975 | locus YDR335W, strain msn5, stronger effect = lower value 0.985 | locus YDR388W, stronger effect = lower value 1 | locus YDR392W, strain spt3, stronger effect = lower value 0.931 | locus YDR502C, strain sam2, stronger effect = lower value 0.98 | locus YEL003W, strain gim4, stronger effect = lower value 0.978 | locus YEL037C, strain rad23, stronger effect = lower value 0.976 | locus YEL061C, strain CIN8 (second series), stronger effect = lower value 0.979 | locus YEL061C, strain CIN8, stronger effect = lower value 1 | locus YER015W, strain faa2, stronger effect = lower value 0.987 | locus YER016W, strain bim1, stronger effect = lower value 0.991 | locus YER110C, stronger effect = lower value 0.984 | locus YER111C, strain swi4, stronger effect = lower value 0.985 | locus YER155C, strain BEM2 (second series), stronger effect = lower value 0.968 | locus YER155C, strain BEM2, stronger effect = lower value 0.988 | locus YER167W, strain BCK2, stronger effect = lower value 1.01 | locus YFR010W, strain ubp6, stronger effect = lower value 0.975 | locus YGL078C, strain dbp3, stronger effect = lower value 0.95 | locus YGL086W, strain mad1, stronger effect = lower value 0.997 | locus YGL167C, strain pmr1, stronger effect = lower value 0.974 | locus YGL173C, strain kem1, stronger effect = lower value 0.984 | locus YGL227W, strain vid30, stronger effect = lower value 0.995 | locus YGL240W, strain doc1, stronger effect = lower value 0.906 | locus YGL248W, strain PDE1, stronger effect = lower value 0.978 | locus YGL253W, strain hxk2, stronger effect = lower value 0.993 | locus YGR078C, strain PAC10, stronger effect = lower value 0.976 | locus YGR135W, strain pre9, stronger effect = lower value 0.925 | locus YGR252W, strain gcn5, stronger effect = lower value 0.926 | locus YHR013C, strain ard1, stronger effect = lower value 0.954 | locus YHR027C, strain rpn1, stronger effect = lower value 0.997 | locus YHR030C, strain SLT2, stronger effect = lower value 1.04 | locus YHR079C, strain IRE1 (second series), stronger effect = lower value 0.993 | locus YHR079C, strain IRE1, stronger effect = lower value 1.02 | locus YHR094C, strain hxt1, stronger effect = lower value 0.981 | locus YHR129C, strain ARP1, stronger effect = lower value 1.01 | locus YHR142W, strain chs7, stronger effect = lower value 1.02 | locus YHR200W, strain rpn10, stronger effect = lower value 0.96 | locus YIL066C, strain RNR3, stronger effect = lower value 1.01 | locus YIL073C, strain SPO22, stronger effect = lower value 0.806 | locus YIL125W, strain kgd1, stronger effect = lower value 1 | locus YIR030C, strain dcg1, stronger effect = lower value 0.989 | locus YJL092W, strain hpr5, stronger effect = lower value 1 | locus YJL095W, strain BCK1 (second series), stronger effect = lower value 1 | locus YJL095W, strain BCK1, stronger effect = lower value 0.988 and 1.05 | locus YJL115W, strain asf1, stronger effect = lower value 0.983 | locus YJL129C, strain trk1, stronger effect = lower value 0.995 | locus YJL134W, strain LCB3, stronger effect = lower value 1 | locus YJL154C, strain vps35, stronger effect = lower value 0.986 | locus YJL164C, strain tpk1, stronger effect = lower value 1.01 | locus YJL166W, strain qcr8, stronger effect = lower value 0.961 | locus YJL168C, strain set2, stronger effect = lower value 0.982 | locus YJL187C, strain SWE1 (second series), stronger effect = lower value 0.985 | locus YJL187C, strain SWE1, stronger effect = lower value 0.992
